PubChem BioAssay AID504803 (The Scripps Research Institute Molecular Screening Center, 2011)
Screen size: about 340,000 compounds; about 1,700 (0.5%) were called active. The full list was thinned out, with actives kept by preference. Values without a mark were called inactive. Rule as the data show it: active = inhibition above about 36%; inactive = the rest.

target: Serine protease HTRA1 (Homo sapiens) (UniProt Q92743); assay: HTRA1 serine protease inhibitors, primary screen, biochemical, fluorescence polarization, HTS (AID 504803); conditions: recombinant HTRA1, FP-rhodamine activity-based probe, at 5.96 µM, hits give high values;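 also: 0% = enzyme with DMSO and 100% = wells lacking enzyme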
Sequence (Q92743 whole entry, looked up): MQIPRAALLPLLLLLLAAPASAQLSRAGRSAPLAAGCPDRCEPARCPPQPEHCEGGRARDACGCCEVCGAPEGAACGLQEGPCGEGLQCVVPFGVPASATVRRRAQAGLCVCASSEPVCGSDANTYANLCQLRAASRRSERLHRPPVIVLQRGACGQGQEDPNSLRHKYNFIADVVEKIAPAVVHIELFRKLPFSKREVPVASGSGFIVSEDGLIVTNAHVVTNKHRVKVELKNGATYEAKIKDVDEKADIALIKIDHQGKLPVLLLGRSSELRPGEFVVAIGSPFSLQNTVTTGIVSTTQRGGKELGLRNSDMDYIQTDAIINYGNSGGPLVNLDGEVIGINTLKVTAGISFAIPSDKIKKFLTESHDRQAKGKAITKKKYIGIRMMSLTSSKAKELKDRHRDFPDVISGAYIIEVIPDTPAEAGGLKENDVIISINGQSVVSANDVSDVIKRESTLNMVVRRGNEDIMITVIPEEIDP

First: C[C@H]1CN([C@@H](C)CO)C(=O)CCCn2cc(nn2)CO[C@@H]1CN(C)S(=O)(=O)c1cccs1
Second: C[C@@H]1CN([C@@H](C)CO)C(=O)CCCn2nncc2CO[C@H]1CN(C)C(=O)Nc1ccc(C(F)(F)F)cc1
The inhibition of the first is higher: 4.51% for the first, -1.93% for the second.

Going from `O=C(NCCN1CCOCC1)c1ccc2c(c1)N(Cc1cccc(Cl)c1)C(=O)c1ccccc1S2(=O)=O` to `O=C(NCCS(=O)(=O)N1CCN(c2ccccc2)CC1)c1cc(=O)c2ccccc2o1`, the inhibition rises from -8.45% to 1.65%.

Going from `O=C(Nc1nnc(SCc2ccccc2Cl)s1)c1cccc([N+](=O)[O-])c1` to `Cc1cc([N+](=O)[O-])ccc1NS(=O)(=O)c1ccccc1`, the inhibition rises from -3.08% to -0.9%.

Compared with `CCc1nnc(SCc2cccc(F)c2)nc1CC`, `Clc1ccc(CSc2nnc3c(n2)[nH]c2ccccc23)cc1` is lower in inhibition: -3.55% for the first, -20.7% for the second.

First: S=C(NCc1ccco1)NCc1ccccc1Cl
Second: Cc1c(CCC(=O)O)c(=O)oc2c(C)c(OCc3ccccc3Cl)ccc12
The inhibition of the first is lower: -12.8% for the first, -1.83% for the second.

First: O=C(NCc1nnnn1-c1ccc(Cl)cc1)c1ccc([N+](=O)[O-])o1
Second: CN(c1ccccc1)S(=O)(=O)c1ccc(C(=O)NCc2cccnc2)cc1
The inhibition of the first is higher: 2.97% for the first, 2.31% for the second.

Compared with `CCN(CC)C(=O)C1=C(C)N(Cc2ccc(C(C)(C)C)cc2)C(=O)C(CC(=O)NCc2cccc3ccccc23)C1` (configuration not stated), `O=C1[C@H]2[C@@H](c3ccc(C(F)(F)F)cc3)N[C@]3(CCCN(Cc4ccc(Cl)cc4)C3=O)[C@H]2C(=O)N1Cc1ccccc1` is lower in inhibition: -39.3% for the first, -39.5% for the second.

First: Nc1cc(=O)c2[nH]cnc2[nH]1
Second: Cc1cc2c3ccccc3[nH]c(=O)n2n1
The inhibition of the first is lower: -44.6% for the first, -0.09% for the second.

First: NS(=O)(=O)c1ccc(CNC(=O)c2cc(S(=O)(=O)N3CCOCC3)ccc2N2CCCC2)cc1
Second: CC(C)CCC(=O)Nc1cc(S(=O)(=O)N2CCOCC2)ccc1N1CCCC1
The inhibition of the first is higher: 0.13% for the first, -0.61% for the second.

First: CCCc1ccc(S(=O)(=O)N2CCN(C(=O)c3cc(C)on3)CC2)cc1
Second: COc1ccc(S(=O)(=O)Nc2ccccc2C(=O)N2CCCC2)cc1C
The inhibition of the first is lower: -2.05% for the first, 1.39% for the second.

First: C[C@H]1Cn2cnc(C(=O)N[C@H](C)c3ccccc3)c2C(=O)N1
Second: CC1CCCN(CC(O)COCc2ccccc2)C1 (configuration not stated)
The inhibition of the first is higher: 6.34% for the first, 1.82% for the second.

First: c1ccc(Cn2nnc3c(NCC4CC4)ncnc32)cc1
Second: COc1cc(C)cc(CN2CCC(Cc3ccccc3)CC2)c1O
The inhibition of the first is lower: -4.95% for the first, 4.82% for the second.

First: CCCc1c(C)nc2scc(-c3ccc(Cl)cc3)n2c1=O
Second: Cc1ccc(-c2nc3ccc(Cl)cn3c2Cc2ccccc2)cc1
The inhibition of the first is higher: 0.07% for the first, -74.4% for the second.

First: C#CCN(C[C@@H]1[C@@H](OC(=O)NC2CC2)[C@@H](OC(=O)NC2CC2)Cn2c(=O)ccc(=O)n21)S(=O)(=O)c1ccc(C)cc1
Second: CC(OC(=O)c1ccc(NC(=O)CC#N)cc1)C(=O)Nc1ccc(S(=O)(=O)N2CCCC2)cc1 (configuration not stated)
The inhibition of the first is higher: -1.46% for the first, -20% for the second.

First: CCOC(=O)c1c(NC(=O)COC(=O)c2ccc(S(=O)(=O)C(F)F)cc2)sc(C(=O)N(C)C)c1C
Second: CCOc1ccc(CCNC(=O)COC(=O)c2ccc(C)c(S(=O)(=O)N3CCOCC3)c2)cc1OCC
The inhibition of the first is lower: -16.1% for the first, -2.04% for the second.

First: Cc1cc(Nc2ccccc2)n(C(=O)c2ccc(N)cc2)n1
Second: COc1ccc(Nc2ccc3ccccc3c2)cc1
The inhibition of the first is lower: -10.8% for the first, 24.9% for the second.

Compared with `O=C(NCCc1cccc(F)c1)C1CC(O)CN1C(=O)Nc1ccccc1` (configuration not stated), `O=C(COC(=O)/C=C/c1cccc(Cl)c1)NCCc1ccccc1` is higher in inhibition: 0.16% for the first, 4.91% for the second.

First: CC(C)[C@H](NC(=O)c1ccccc1F)C(=O)Nc1cccc(S(=O)(=O)N2CCOCC2)c1
Second: CCN(CC)S(=O)(=O)c1ccc(N2CCOCC2)c(NC(=O)C2COc3ccccc3O2)c1 (configuration not stated)
The inhibition of the first is higher: 0.83% for the first, -9.82% for the second.

First: CCOC(=O)C(=Cc1ccccc1)C(=O)c1ccccc1
Second: O=C(NCc1ccccc1)C1CNCC(C(=O)NCc2ccccc2)C1 (configuration not stated)
The inhibition of the first is lower: -10% for the first, 0.67% for the second.

Compared with `O=C(CSc1ccc(Cl)cc1)NC1CC1`, `CCC(CO)Oc1cc(NC(=O)c2ccc(Cl)cc2)c2ncn(C(C)C)c2c1` (configuration not stated) is higher in inhibition: 1.09% for the first, 6.4% for the second.

Compared with `COc1ccc(NCCc2ccccn2)cc1`, `COc1ccc2nc(-c3ccccn3)ccc2c1` is higher in inhibition: 3.17% for the first, 4.04% for the second.

Going from `C[C@H]1CN([C@@H](C)CO)C(=O)c2cc(C3=CCCCC3)cnc2O[C@@H]1CN(C)C(=O)Cc1ccccc1` to `C[C@@H]1CN([C@@H](C)CO)S(=O)(=O)c2ccc(-c3ccc(C(=O)N(C)C)cc3)cc2O[C@@H]1CN(C)Cc1ccccc1C(=O)O`, the inhibition falls from -0.1% to -0.74%.

Going from `Cc1ccc(C=O)c([B-](F)(F)F)c1` to `Cc1ccc(CN2CCN(c3ncccn3)CC2)c(C)c1`, the inhibition falls from 4.92% to -5.09%.

First: Nc1ccccc1-c1nc2ccncc2[nH]1
Second: O=c1[nH]c(/C=C/c2cccc(Br)c2)nc2ccccc12
The inhibition of the first is lower: -6.2% for the first, -1.32% for the second.

Compared with `O=C(Nc1sc2c(c1-c1nc3ccccc3[nH]1)CCCC2)C1CC1`, `CCN1CCCC1CNC(=O)c1ccc2c(c1)NC(=O)/C(=C\c1ccccc1F)S2` (configuration not stated) is lower in inhibition: 3.75% for the first, -43.1% for the second.

Going from `NC(=S)NN=Cc1ccc(OC(=O)COc2cc(Cl)c(Cl)cc2Cl)cn1` to `Cc1cc(/C=N/NC(=O)CC2(C)OCCO2)c(C)n1-c1ccc(Cl)c(Cl)c1`, the inhibition rises from -2.79% to 2.74%.

Compared with `NC(=O)CSC1=Nc2ccccc2C2=NC(CCC(=O)NCc3ccc(F)cc3)C(=O)N12` (configuration not stated), `O=C(CSC1=Nc2ccccc2C2=NC(c3ccccc3)C(=O)N12)NCC1CCCO1` (configuration not stated) is higher in inhibition: 1.09% for the first, 5.98% for the second.

Going from `C#Cc1cc(N2CCN(C(=O)c3ccoc3)CC2)n2nc(-c3cccc(Cl)c3)cc2n1` to `Nc1cc(C(=O)N2CCN(c3ccccc3Cl)CC2)ccc1N1CC2CC(C1)c1cccc(=O)n1C2` (configuration not stated), the inhibition rises from -68.2% to 2.36%.

Going from `O=C(CCCN1C(=O)C(c2ccccc2)Oc2cccnc21)Nc1ccccc1Br` (configuration not stated) to `CCCCN1C[C@H](c2ccc(Br)cc2)[C@@H](CC(=O)Nc2ccc(Br)cc2)C1=O`, the inhibition falls from -5.83% to -22.8%.

Compared with `O=C(COC(=O)CCc1c[nH]c2ccccc12)Nc1cccc(Cl)c1`, `CCC(CO)Oc1cc(NC(=O)c2cccc3ccccc23)c2ncn(C(C)C)c2c1` (configuration not stated) is lower in inhibition: -2.43% for the first, -25% for the second.

First: CC(C)c1ccc(C=NNc2ccc([N+](=O)[O-])cn2)cc1
Second: O=[N+]([O-])c1ccc(C(S(=O)(=O)Cc2ccccc2)S(=O)(=O)Cc2ccccc2)cc1
The inhibition of the first is lower: -18.3% for the first, -1.31% for the second.

Going from `COc1ccc(-c2ccc3[nH]c4c(c3c2)CCN2C[C@H]3[C@H](C)ON(C)[C@H]3C[C@@H]42)cc1` to `COCOCCn1cc(CN2CCS(=O)(=O)N(Cc3ccc(-c4cccc(N(C)C)c4)cc3)C(CC(C)C)C2=O)nn1` (configuration not stated), the inhibition falls from 6.55% to 1.08%.

Going from `COc1ccc(Cl)cc1S(=O)(=O)N1CCN(CC(=O)C(C)(C)C)CC1` to `N#Cc1ccsc1NC(=O)CN1CCN(S(=O)(=O)c2cc(Cl)ccc2Cl)CC1`, the inhibition falls from 4.3% to -36.8%.

First: COc1ncnc2c1ncn2CCCNCCN1CCOCC1
Second: COc1cc(NC(=O)C2=C(C)OCCS2)c(Cl)cc1C(=O)NCCCN1CCCC(C)C1 (configuration not stated)
The inhibition of the first is higher: 0.71% for the first, -6.48% for the second.

First: Cc1cc(=O)oc2cc(OCC(=O)N3CCN(c4ccc(F)cc4)CC3)c(Cl)cc12
Second: COc1ccc(Br)cc1/C=N/Nc1ccc(S(=O)(=O)Nc2ccccc2C(=O)O)cc1[N+](=O)[O-]
The inhibition of the first is higher: 4.27% for the first, -2.73% for the second.

`C=C(C)CNC(=S)N/N=C/c1ccccc1OCC(=O)O` was tested, and the inhibition was 4.14%.

For `Clc1ccccc1CSc1nnc(-c2ccco2)c(-c2ccco2)n1`, the inhibition was 49.6% (active).
In the case of `c1ccc(CSc2nnc(-c3ccco3)c(-c3ccco3)n2)cc1`, the inhibition is reported as 42.8% (active).
With `Nc1ccc(Nc2ccccc2)cc1` the inhibition was 69% (active).
With `COc1cnc(-c2ccccn2)nc1Oc1ccc(C(C)(C)C)cc1` the inhibition was 56.8% (active).
With `CN1c2ccc(C=O)c3c(C=O)ccc(c23)N(C)C1(C)C` the inhibition was 53.2% (active).
In the case of `c1ccc2[nH]c(-c3nc4ccccc4[nH]3)nc2c1`, the inhibition is reported as 80.8% (active).
For `CC(C)C1N=C2c3ccccc3N=C(SCC(=O)c3ccc(O)c(O)c3)N2C1=O` (configuration not stated), the inhibition was 59.3% (active).
In the case of `Cc1c(CC(=O)N2CCN(C(=O)C3COc4ccccc4O3)CC2)c(=O)oc2c(O)c(O)ccc12` (configuration not stated), the inhibition is reported as 51.5% (active).
In the case of `Cc1cc(/C=N/Nc2ccc([N+](=O)[O-])cn2)c(C)n1-c1cccc(C(=O)O)c1`, the inhibition is reported as 40.5% (active).
For `NNc1cccc(C=Cc2ccccc2)cc1=O`, the inhibition was 61.4% (active).
For `CC(C)n1cnc2c(NCc3ccccc3)cc(OCC3CCN(C)CC3)cc21`, the inhibition was 40.1% (active).
With `O=C(CN1CCN(S(=O)(=O)c2cc(Cl)ccc2Cl)CC1)c1ccc(O)c(O)c1` the inhibition was 39.9% (active).
With `Oc1c(CN2CCN(c3ccc(F)cc3)CC2)cc(Cl)c2cccnc12` the inhibition was 50.4% (active).
For `Oc1c(CN2CCCC2)cc(COCc2ccccc2)c2cccnc12`, the inhibition was 49.2% (active).
With `Cc1ccc(NS(=O)(=O)c2ccc(N/N=C/c3ccccc3OCC(=O)O)c([N+](=O)[O-])c2)c(C)c1` the inhibition was 37.7% (active).
For `COc1cccc(/C=N/Nc2ccc(S(=O)(=O)Nc3ccccc3C(=O)O)cc2[N+](=O)[O-])c1O`, the inhibition was 40.5% (active).
